The values that follow come from PubChem BioAssay (EPA / NIEHS).

Test [1] addresses Cellular tumor antigen p53 (Homo sapiens) (UniProt P04637). Nature of the test: TOX21_p53_BLA_p5_ratio: Tox21 HCT-116 p53 Agonism Beta-lactamase Assay, Ratio, Phase 5 (AID 2283599). The procedure, abridged: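 HCT-116 cells carrying a p53-inducible beta-lactamase reporter were seeded at 4000 cells/well and dosed after 5 h with compound in DMSO (217-fold dilution). After 16 h at 37C, CCF4-AM substrate was added for 2 h, and the 460/530 nm emission ratio was scored as gain-of-signal versus DMSO.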

A short description of test [2]: TOX21_p53_BLA_p5_viability: Viability Assessment in the Tox21 HCT-116 p53 Agonism Beta-lactamase Assay, Phase 5 (AID 2283600). The procedure, abridged: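 Decreased CellTiter-Glo luminescence denotes lost viability. Exposure: 16 h at 37C, 5% CO2, with compounds from DMSO stocks diluted 217-fold in wells of 4000 cells.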
In test [3] the target is Cellular tumor antigen p53 (Homo sapiens) (UniProt P04637). Nature of the test: TOX21_p53_BLA_p4_ratio: Tox21 HCT-116 p53 Agonism Beta-lactamase Assay, Ratio, Phase 4 (AID 2283601). In short, it runs like this:
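HCT116 cells carrying an inducible beta-lactamase reporter were plated at 4000 cells/well, rested 5 h, then exposed to compounds in DMSO (217-fold dilution) for 16 h at 37C. CCF4-AM substrate was loaded 2 h at room temperature; 460/530 nm emission ratio scored gain-of-signal versus DMSO.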

The nature of test [4]: Tanguay_ZF_120hpf_MORT_legacy: (Legacy) Oregon State University Tanguay Lab 120 Hour Post-fertilization zebrafish Assay for Mortality (AID 2283633).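 On AC50: fitted as increase in binary mortality versus DMSO negative control.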 The procedure, abridged:
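Dechorionated Tropical 5D wild-type zebrafish embryos, one per well from 6 hpf, static exposure in 0.64% DMSO at 28C until 120 hpf. Mortality scored as binary by brightfield microscopy at 24 and 120 hpf.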

The nature of test [5]: Tanguay_ZF_120hpf_YSE_legacy: (Legacy) Oregon State University Tanguay Lab 120 Hour Post-fertilization zebrafish Assay for Yolk Sac Edema (AID 2283634). The procedure, abridged:
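Dechorionated Tropical 5D wild-type zebrafish embryos were exposed statically, one per well, from 6 to 120 hpf at 28C in 0.64% DMSO. Yolk sac edema was scored present/absent by brightfield at 120 hpf, and dead embryos were excluded.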

Test [6] can be described thus: Tanguay_ZF_120hpf_AXIS_legacy: (Legacy) Oregon State University Tanguay Lab 120 Hour Post-fertilization zebrafish Assay for Body Axis Malformation (AID 2283635). In short, it runs like this:
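Dechorionated wild-type Tropical 5D zebrafish embryos, one per well, statically exposed from 6 hpf to 120 hpf at 28C in 0.64% DMSO final. Body axis malformation scored present/absent by brightfield microscopy at 120 hpf; dead embryos excluded.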

A short description of test [7]: Tanguay_ZF_120hpf_JAW_legacy: (Legacy) Oregon State University Tanguay Lab 120 Hour Post-fertilization zebrafish Assay for Jaw Malformation (AID 2283638). In short, it runs like this:
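Dechorionated Tropical 5D wild-type zebrafish embryos, one per well, exposed statically from 6 hpf to 120 hpf at 28C in 0.64% DMSO. Jaw malformation was scored by brightfield microscopy as present or absent. It was not scored in dead embryos.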

A short description of test [8]: Tanguay_ZF_120hpf_OTIC_legacy: (Legacy) Oregon State University Tanguay Lab 120 Hour Post-fertilization zebrafish Assay for Otic Vesicle Malformation (AID 2283639). The procedure, abridged: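 Brightfield scoring at 120 hpf, binary present/absent; DMSO negative control, 5uM trimethyltin chloride positive control. Static exposure at 28C, final DMSO 0.64% (vol/vol). Dead embryos not scored for malformation.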

Test [9] in a line: Tanguay_ZF_120hpf_PE_legacy: (Legacy) Oregon State University Tanguay Lab 120 Hour Post-fertilization zebrafish Assay for Pericardial Edema (AID 2283640). The procedure, abridged:
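Tropical 5D wild-type zebrafish embryos were statically exposed until 120 hpf at 28C, with 0.64% DMSO final. Pericardial edema was scored by brightfield as present or absent; endpoints were not scored in dead embryos.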

Test [10] is described as follows: Tanguay_ZF_120hpf_PFIN_legacy: (Legacy) Oregon State University Tanguay Lab 120 Hour Post-fertilization zebrafish Assay for Pectoral Fin Malformation (AID 2283648).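 Further: each larva judged yes or no for fin defect by brightfield with dead larvae skipped.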 The procedure, abridged: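 Scoring of pectoral fin malformation was binary, made at 120 hpf on larvae exposed statically from 6 hpf after enzymatic chorion removal. Activity was fitted upward relative to DMSO controls at 0.64% (vol/vol).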

Test [11] is described as follows: Tanguay_ZF_120hpf_CFIN_legacy: (Legacy) Oregon State University Tanguay Lab 120 Hour Post-fertilization zebrafish Assay for Caudal Fin Malformation (AID 2283649). The procedure, abridged: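 Dechorionated Tropical 5D wild-type embryos, one per well from 6 hpf, static exposure to 120 hpf at 28C in 0.64% DMSO. Caudal fin malformation scored by brightfield as present/absent; not scored in dead embryos.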

The nature of test [12]: Tanguay_ZF_120hpf_PIG_legacy: (Legacy) Oregon State University Tanguay Lab 120 Hour Post-fertilization zebrafish Assay for Pigmentation Malformation (AID 2283650). The procedure, abridged: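 Endpoint is incidence of abnormal pigmentation at 120 hpf in dechorionated 5D zebrafish exposed singly from 6 hpf at 28C, DMSO vehicle at 0.64%. Embryos dying by 24 or 120 hpf are excluded from scoring.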

Test [13] is described as follows: Tanguay_ZF_120hpf_CIRC_legacy: (Legacy) Oregon State University Tanguay Lab 120 Hour Post-fertilization zebrafish Assay for Circulatory Malformation (AID 2283651). The procedure, abridged:
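Static exposure, 6–120 hpf, 28C, sealed and dark; one dechorionated 5D embryo/well; DMSO 0.64% v/v final. Binary circulation endpoint by brightfield; dead embryos not scored.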

Test [14] in a line: Tanguay_ZF_120hpf_SWIM_legacy: (Legacy) Oregon State University Tanguay Lab 120 Hour Post-fertilization zebrafish Assay for Swim Bladder Malformation (AID 2283654).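 Further: swim bladder malformation in each larva scored yes or no under brightfield.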 The procedure, abridged: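 Static waterborne exposure of single dechorionated Tropical 5D zebrafish embryos, 6–120 hpf, 28C, 0.64% DMSO final. Read-out: swim bladder malformation, present/absent, relative to DMSO negative control; trimethyltin chloride 5uM served as positive control.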

Test [15] in a line: Tanguay_ZF_120hpf_TRUN_legacy: (Legacy) Oregon State University Tanguay Lab 120 Hour Post-fertilization zebrafish Assay for Truncated Body (AID 2283655). The procedure, abridged:
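Dechorionated Tropical 5D wild-type embryos placed singly from 6 hpf and statically exposed to 120 hpf at 28C, final DMSO 0.64%. Truncated body scored as present/absent by brightfield; not scored in dead embryos.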

Test [16] is described as follows: Tanguay_ZF_120hpf_NC_legacy: (Legacy) Oregon State University Tanguay Lab 120 Hour Post-fertilization zebrafish Assay for Notochord and Tail Malformation (AID 2283656). In short, it runs like this: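 Binary notochord-distortion calls, made by brightfield inspection, form the read-out; activity is fitted in the positive direction against DMSO. Exposure ran statically from 6 to 120 hpf at 28C with 0.64% DMSO.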

Records with an inconclusive call do not appear. Active and inactive are the calls of the source. How the source made its calls: active means hit-call score of the fitted dose curve at least 0.9, where 1 is the maximum; inconclusive means response in the unintended direction; inactive means score below 0.9.

Cellular tumor antigen p53 (Homo sapiens), sequence (P04637 whole entry, looked up): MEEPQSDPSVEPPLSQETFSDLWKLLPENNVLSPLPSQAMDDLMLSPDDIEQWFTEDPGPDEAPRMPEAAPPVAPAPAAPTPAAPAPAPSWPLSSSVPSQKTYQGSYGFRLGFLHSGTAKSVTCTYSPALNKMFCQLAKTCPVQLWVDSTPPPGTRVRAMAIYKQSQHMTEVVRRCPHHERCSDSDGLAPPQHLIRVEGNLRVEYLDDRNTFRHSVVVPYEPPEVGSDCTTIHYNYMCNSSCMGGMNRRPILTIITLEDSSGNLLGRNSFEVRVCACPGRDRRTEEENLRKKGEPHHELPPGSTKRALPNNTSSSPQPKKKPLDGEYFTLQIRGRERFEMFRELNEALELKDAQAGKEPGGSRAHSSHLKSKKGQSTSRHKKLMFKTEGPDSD

With `COc1cc(OC)nc(NC(=O)NS(=O)(=O)c2ncccc2C(=O)N(C)C)n1`, the outcome in test [1], in [2] and in [3] was inactive.
On to `P.[In]`, for which the result in [1], in [2] and in test [3] was inactive.
Regarding `CC(=O)C(Cl)C(=O)N(C)C` (stereo unspecified), the outcome in test [1], in [2] and in test [3] was inactive.
For the compound `O=C(O)C(Cl)(Cl)Cl`, the result in test [1], in test [2], in [3], in [4], in test [5] and in [6] was inactive. For the same compound, the compound was classed as inactive in test [7], in [8], in [9], in test [10], in [11] and in [12]. Moreover, the result in [13], in [14], in [15] and in test [16] was inactive.
A word on the AC50: it is the midpoint of the concentration-response curve, whichever way the signal moves. Turning to `CCN1CCC2(CC1)COc1cc3c(cc12)N(C(=O)c1ccc(-c2ccc(-c4nnc(C)o4)cc2C)cc1)CC3`, the outcome in [1], in [4], in test [5], in test [6], in test [7] and in [8] was inactive. The call in [9], in test [10], in test [12], in test [13], in [14] and in test [15] was inactive. Besides, the compound was classed as inactive in [16]. Moreover, the AC50 in test [2] was 64.2 µM (active); in test [3] it was 57.4 µM (active).
Take `C[C@]12CCC(=O)C[C@@H]1CC[C@@H]1[C@@H]2CC[C@]2(C)[C@@H](O)CC[C@@H]12`: the outcome in test [1], in test [2], in [3], in test [4], in test [5] and in test [6] was inactive. Further, the compound was classed as inactive in test [7], in [8], in [9], in test [10], in test [11] and in [12]. In addition, the outcome in test [13], in [15] and in [16] was inactive.
For `C=C(C)C(=O)[O][Sn]([CH2]CCC)([CH2]CCC)[CH2]CCC`, the AC50 is 35.9 µM (active) in test [1], 1.74 µM (active) in [2], 28.7 µM (active) in test [3] and 1.77 µM (active) in test [4]. The result in test [5], in [6], in test [7], in [8], in test [9] and in test [10] was inactive. For the same compound, the compound was classed as inactive in test [11], in test [12], in [13], in [14], in test [15] and in test [16].
With `CN(C)N=O`, the outcome in test [1], in test [2], in [3], in test [4], in test [5] and in test [7] was inactive. In addition, the call in [8], in test [9], in test [11], in [13], in [15] and in test [16] was inactive.
As for `CN(C)P(=O)(N(C)C)N(C)C`, the result in [1], in test [2] and in [3] was inactive.
